# Shown are actives, neighbours in structure and some others; about 21% of the full set was active somewhere.
# ClpP mod: qHTS Assay for Activators of ClpP; AID 651965, 2013; purified B. subtilis ClpP, FRET peptide cleavage, 20 min; Potency, µM (highest dose often 57.5 µM), for the others: at the top dose activity change, negative = active; actives 1.9% (n = 340,000); active = well fitted falling curve with a large enough effect; inconclusive = small, poorly fitted or top-dose-only effect; inactive = no such curve, though single readings can be large or run the other way; note: potency is the fitted concentration of half-maximal effect; the source files actives as falling curves though it sought activators and does not explain the sign; nearly all actives have a fitted effect of over 65% in size
# Target sequence (P80244 whole entry, looked up): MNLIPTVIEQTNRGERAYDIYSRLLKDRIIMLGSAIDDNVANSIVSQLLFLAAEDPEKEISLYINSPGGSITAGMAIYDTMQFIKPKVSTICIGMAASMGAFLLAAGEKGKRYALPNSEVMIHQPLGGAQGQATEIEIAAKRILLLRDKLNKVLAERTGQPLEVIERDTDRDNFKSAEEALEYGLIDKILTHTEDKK
#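 FRET quenching reversal measured ClpP activation: 10 microg/mL B. subtilis ClpP at pH 8 with the FRET-FV decapeptide, read at 430 nm after 320 nm excitation. The 20-min minus 0-min signal was scaled between DMSO/no-enzyme wells and ADEP (5.8 microM final).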
# TDP1 cell CPT: DT40-hTDP1 cell growth loss with CPT; Potency, µM (series often up to 46.2 µM), without a hit: top-dose activity change, negative = growth inhibition, usual class: inhibitors; actives 12% (n = 420,000); chicken DT40 Tdp1-/-;hTDP1 cells + 20 nM CPT, ATP luminescence, 48 h; note: potency is the fitted concentration of half-maximal effect; % is set by controls: 0 for no effect and ±100 for the full control effect; nearly all actives have a fitted effect of over 55% in size
#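 Cell growth measured by CellTiter-Glo luminescence after a minimum 48 h, 37 C compound exposure with 20 nM CPT in Tdp1-knockout DT40 cells stably expressing hTDP1, seeded 400/well; qHTS titration format.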
# D3 ag: D3 dopamine receptor (human) agonism; actives 0.58% (n = 410,000); AID 652048; D3R DiscoveRx beta-arrestin cells, luminescence, 90 min; P35462; max activation, %; in the data active = max activation above about 30%; note: 0% is about no effect
# Target sequence (P35462 whole entry, looked up): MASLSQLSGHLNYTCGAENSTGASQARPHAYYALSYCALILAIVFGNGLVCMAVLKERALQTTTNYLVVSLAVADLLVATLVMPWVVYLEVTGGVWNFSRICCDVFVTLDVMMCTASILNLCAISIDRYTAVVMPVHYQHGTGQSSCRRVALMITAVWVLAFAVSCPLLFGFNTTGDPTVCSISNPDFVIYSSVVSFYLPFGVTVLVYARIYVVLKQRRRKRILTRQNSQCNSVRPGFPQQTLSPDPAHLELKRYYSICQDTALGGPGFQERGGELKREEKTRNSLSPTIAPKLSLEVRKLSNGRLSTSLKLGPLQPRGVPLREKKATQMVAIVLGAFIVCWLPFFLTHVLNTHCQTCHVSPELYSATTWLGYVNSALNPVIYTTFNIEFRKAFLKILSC
#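 Agonist-mode cell screen: cells plated at 1500/well and incubated overnight at 37 °C, then exposed to library compounds for 90 min at 37 °C. Detection reagent was added for 30–60 min at room temperature, and luminescence was read.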
# DRD3 antagonist: blocks the human D3 dopamine receptor | D3R cells, DiscoveRx beta-arrestin luminescence, antagonist mode; active compounds read low | P35462 | actives 2.5% (n = 360,000) | AID 652054 | max response, negative = inhibition, %; in the data active = max response below about -50%; inconclusive = no clear call, values can overlap the other calls; note: % is set by controls: 0 for no effect and ±100 for the full control effect
#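 Cells plated overnight at 1500 cells/well, then exposed to library compounds with dopamine controls for 90 minutes at 37 degrees C. DiscoveRx reagent added for 30–60 minutes at room temperature; luminescence read, quantitative HTS format.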
# IL-1B inflam inh: blocks inflammasome-driven IL-1 beta release; THP-1 LPS/ATP IL-1B secretion, AlphaLISA, 16 h; active compounds read low; actives 4.7% (n = 360,000); activity change, % at 57.5 µM; AID 743279; in the data active = activity change below about -50%; inconclusive = mostly about -30% to -49%; note: % is set by controls: 0 for no effect and ±100 for the full control effect
#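 Secreted IL-1B measured by AlphaLISA bead assay after 16 h compound exposure of THP-1 cells; compounds (final up to 57.5 uM) added 1 h before LPS (250 ng/mL) and ATP (1.25 mM) stimulation; lower signal means less secretion.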
# TDP1 cell noCPT: qHTS for Inhibitors of human tyrosyl-DNA phosphodiesterase 1 (TDP1): qHTS in cells in absence of CPT; actives 15% (n = 420,000); Potency, µM (titrated, usually from 46.2 µM), without a hit: at the top dose activity change, negative = growth inhibition, actives largely listed as inhibitors; AID 686978, 2013; DT40 Tdp1-/- hTDP1 cells, no CPT, ATP luminescence, 48 h; note: potency is the fitted concentration of half-maximal effect; % is set by controls: 0 for no effect and ±100 for the full control effect; nearly all actives have a fitted effect of over 55% in size
#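 Growth kinetics read by CellTiter-Glo luminescence after ≥48 hr at 37 °C. Cells: DT40 Tdp1-/- stably carrying human TDP1, 400 per well, compound exposure in the absence of CPT (DMSO vehicle).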
# The depositor's hits bear a star; ? = inconclusive; / = no result shown; [ ] = dose if it differs, or a comment. Unless noted, calls come from the whole dose curve; as a rule, active = well fitted inhibition curve with a large enough effect; inconclusive = small, poorly fitted or top-dose-only effect; inactive = flat fitted curve, though single readings scatter.
SMILES,ClpP mod,TDP1 cell CPT,D3 ag,DRD3 antagonist,IL-1B inflam inh,TDP1 cell noCPT
Cc1ccc(S(=O)(=O)Nc2cccc3c2O[C@H](CN(C)C(=O)Nc2ccc(C(F)(F)F)cc2)[C@@H](C)CN([C@H](C)CO)C3=O)cc1,4.1%,16.4µM*,-23.9,-1.9,-10.6,?
CC(C)(C)OC(=O)C[C@@H]1C/C=C\C[C@H](CC(=O)N(CCO)Cc2ccccc2)C(=O)NC[C@@H](c2ccccc2)OC1=O,-1.9%,?,-42.1,-95.5*,-22.8,23.1µM*
Cc1nc2nc(C)n(CCN3CCOCC3)c(=O)c2c(-c2cccc([N+](=O)[O-])c2)c1C(=O)CCCCCCCCCCN1CCC(c2ccccc2)(c2ccccc2)CC1,-0.5%,?,-5.6,-92.7*,-99.1*,?
O=C(NCCCN1CCCC1=O)c1ccccc1OCc1ccc(Cl)cc1Cl,-11.0%,?,-1.7,0.8,?,?
O=C(CSc1nnnn1-c1ccc(F)cc1)c1ccc(O)c(O)c1,/,18.4µM*,9.7,-22.8,37.4,?
CC1CCc2nc(NC(=O)Cc3ccc(Cl)cc3)sc2C1 (configuration not stated),0.7%,?,-2.0,/,/,18.4µM*
O=C1CSC(=S)N1,2.9%,-17.1%,0.9,25.9,-17.2,-0.1%
CC(C)CN=C(NS(=O)(=O)c1ccccc1)C(Cl)(Cl)Cl,-2.8%,4.61µM*,-7.6,?,-12.1,5.8µM*
Cc1cc(-c2onc(C)c2C(=O)N/N=C/c2ccccc2)no1,-0.4%,-10.0%,-1.0,7.0,-0.7,-25.1%
CC1CN(c2ccc(Oc3ccccc3)cc2)c2nc3c(c(=O)[nH]c(=O)n3C)n2C1 (configuration not stated),0.1%,18.4µM*,-10.6,-20.2,0.0,25.9µM*
COc1ccc(-c2nnc(SCC(=O)N3CCC(Cc4ccccc4)CC3)o2)cc1OC,-0.4%,-19.7%,37.5*,48.8,-4.4,?
Cc1cc(C)n2nc(SC(C)C(=O)Nc3ccccc3F)nc2n1 (configuration not stated),-1.5%,-0.1%,-3.4,-8.8,11.0,-12.6%
CCCn1c(N)c(C(=O)CSc2nnc(Cc3ccccc3)o2)c(=O)n(C)c1=O,-0.6%,?,0.9,47.5,79.5,23.1µM*
Cc1cc2c(cc1C)NC(CC(=O)Nc1ccccc1SC(F)(F)F)C(=O)N2 (configuration not stated),-9.1%,?,0.2,/,/,16.4µM*
Cc1noc(C)c1-c1cncnc1Nc1ccccc1,/,18.2%,/,/,/,13.5%
COc1ccc(-c2ccc(CN3C(CC(C)C)C(=O)N(Cc4cn(CC5CCCCC5)nn4)CCS3(=O)=O)cc2)cc1OC (configuration not stated),?,23.1µM*,0.7,9.2,-11.4,20.6µM*
CC(=O)Nc1ccc(OCC(O)CN2CCN(c3cccc(Cl)c3)CC2)cc1 (configuration not stated),1.1%,-8.7%,34.5*,-17.7,1.2,-2.2%
COc1ccc(CC(=O)NCC(c2cccs2)S(=O)(=O)c2ccc(F)c(C)c2)cc1 (configuration not stated),-3.0%,?,-8.0,/,/,-25.6%
COc1cccc(C(=O)CC(=O)C(=O)Nc2ccc(C)cc2Cl)c1,/,?,9.3,5.5,30.8,?
CCc1ccc(C(=O)C(C)OC(=O)CNS(=O)(=O)c2ccc(C)cc2)cc1 (configuration not stated),1.1%,-21.1%,-3.8,7.1,6.6,-4.4%
Cc1noc(-c2ccccc2OCC(=O)Nc2cccc([N+](=O)[O-])c2)n1,0.1%,?,1.1,/,/,-28.5%
COc1ccc(-c2ccc(CN3C(CC(C)C)C(=O)N(Cc4cn(CCC5OCCCO5)nn4)CCS3(=O)=O)cc2)cc1OC (configuration not stated),-6.6%,13µM*,3.8,20.1,0.9,?
CCN1CCN(c2oc(-c3ccccc3)nc2S(=O)(=O)c2ccc(C)cc2)CC1,0.5%,?,-11.1,-2.6,-55.7*,?
COc1ccc(CNC(=O)C2CCN(S(=O)(=O)c3cccc(-c4noc(C)n4)c3)CC2)cc1,4.1%,23.1µM*,-12.2,/,/,9.2µM*
COCCCn1cnc2oc3nc4ccccc4nc3c2c1=O,0.1%,2.0%,2.2,15.6,-3.6,0.0%
SMILES,ClpP mod,TDP1 cell CPT,D3 ag,DRD3 antagonist,IL-1B inflam inh,TDP1 cell noCPT
O=C(Nc1cccc(F)c1)c1ccc(Cn2cc([N+](=O)[O-])cn2)o1,/,-16.0%,-8.6,-13.2,-14.5,-28.4%
CCNc1nc(N)c(C(=O)c2ccc(Cl)s2)s1,0.4%,-1.4%,-1.6,-51.1*,-96.4*,0.5%
CC(C)C[C@H](N)C(=O)N[C@H](C(=O)N[C@H](C(=O)N[C@@H](Cc1ccc(O)cc1)C(=O)N1CCC[C@H]1C(=O)N[C@@H](Cc1c[nH]c2ccccc12)C(=O)N[C@H](C(=O)N[C@@H](CCC(N)=O)C(=O)N[C@@H](CCCN=C(N)N)C(=O)O)[C@@H](C)O)C(C)C)C(C)C,/,-27.7%[4.12 µM],/,/,/,-17.2%[4.12 µM]
O=C(NCc1ccc(F)cc1)c1cc(C2CCCCN2S(=O)(=O)c2ccccc2)on1 (configuration not stated),?,?,8.5,11.1,26.8,?
COc1ccc(CCNC(=O)c2cc(S(=O)(=O)N3CCc4ccccc43)ccc2F)cc1OC,-1.4%,11.6µM*,-4.1,18.0,-6.5,6.51µM*
Cc1sc2nc(CSCC(=O)N(C)CC(=O)Nc3ccc(F)cc3)[nH]c(=O)c2c1C,0.2%,-28.7%,-1.5,0.0,-25.8,?
COc1cc(OC)cc(-n2c(=O)[nH]c3cc(C(=O)NCCc4ccc(C)cc4)ccc3c2=O)c1,-1.7%,-16.4%,1.0,/,/,-3.8%
COc1ccc(N=C2C(=S)N(c3ccc(OC)cc3)C(=NS(=O)(=O)c3ccccc3)N2c2ccccc2)cc1,28.2µM*,1.46µM*,4.3,-9.1,-4.6,1.46µM*
CCN(CC)C(=S)NC(=O)Cc1ccccc1,/,4.2%,2.8,11.9,11.1,-6.3%
CCN1C(=O)N(c2ccc(C(C)=O)cc2)S(=O)(=O)c2ccccc21,0.2%,-13.2%,-3.2,-9.5,0.7,?
Cc1ccc([N+](=O)[O-])cc1N(CC(=O)Nc1ccc(S(=O)(=O)Nc2cccc(C(F)(F)F)c2)cc1)S(C)(=O)=O,-2.3%,?,-22.3,?,-84.1*,18.4µM*
CCOC(=O)CNC(=O)c1ccc(C)cc1,-2.2%,-6.8%,-0.1,0.0,-19.4,-11.8%

# Source: PubChem (National Center for Advancing Translational Sciences (NCATS))
